{"source": "PubChem BioAssay (NCATS)", "note": "Results filed as inconclusive are left out. Activity calls are given as the source filed them. The call rests on the fitted dose curve; in most records, active means well fitted cell-killing curve with a large enough effect; inconclusive means small, poorly fitted or top-dose-only effect; inactive means no such curve, though single readings can be large or run the other way. On the % scale 0 is the no-effect control and ±100 the full control effect; potency means the concentration at half of the fitted maximal effect.", "data": [{"test": "qHTS of pediatric cancer cell lines to identify multiple opportunities for drug repurposing: Primary screen for A673 cells (AID 1347092); further: nearly all actives have a fitted effect of over 45% in size", "conditions": "A673 Ewing sarcoma viability, CellTiter-Glo ATP luminescence, 48 h; series mostly up to 46 µM; activity change, negative = cytotoxic: at the top concentration", "text": "Drug repurposing or repositioning has been offered as a strategy for drug development in oncology programs. This approach has special potential for childhood cancers and other rare or orphan diseases, where the expected return on new drug development has been a disincentive to pharmaceuticals. […] In this project we exploit the poly-pharmacology of drugs to discover new indications via phenotypic screening of a panel of 19 well-characterized cell lines derived from solid tumors seen in children and adolescents. The goal is to identify approved drugs with previously unrecognized anticancer properties that has the potential to reveal new mechanisms and biological processes involved in carcinogenesis or drug resistance. We employed a titration-based paradigm (quantitative high-throughput screening or qHTS), where all compounds were tested at multiple concentrations for their effect on cell viability. Concentration-response curves (CRCs) were derived directly from the primary screen, and both potency and efficacy values were used to identify compounds with robust bioactivity profiles. We screened the NIH Chemical Genomics Center (NCGC) Pharmaceutical Collection (NPC) and Mechanism Interrogation Plate (MIPE) small molecule collections of approved and investigational compounds against these cell lines; and measured metabolically active cells after 48 hours of compound treatment as a proxy for cell viability. […] Assay Submitter: Nathalia J. Martinez, National Center for Advancing Translational Sciences, National Institutes of Health, Rockville, MD, USA; email: natalia.martinez@nih.gov. Shen, M et al. Quantitative high-throughput phenotypic screening of pediatric cancer cell lines identifies multiple opportunities for drug repurposing. Oncotarget 2017 Dec 19;9(4):4758-4772. PMID 29435139.\nThe cells were obtained from University of North Carolina (UNC), Pediatric Preclinical Testing Program (PPT), and Coriell Institute (CI). qHTS cell viability assay: Cells were assayed in growth media at a density of 500-1,000 cells/well. Five microliters of cells were dispensed into 1,536-well, white, solid-bottom, TC-treated plates (Greiner Bio One) using a multidrop dispenser and incubated at 37 degrees C, 5% CO2, under a humidified atmosphere for 5 hours. Twenty-three nanoliters of compounds and controls (neutral control DMSO or positive control bortezomib at final concentration of 2.3 uM) were subsequently transferred by Kalypsys pintool. For primary screens, the MIPE collection was tested at 11-point dilutions (final concentrations range from 0.78 nM to 46 µM) and the NPC collection at 8-point dilutions (final concentrations range from 0.59 nM to 46 µM). Compounds tested in follow-up screens were assayed at 11-point dilutions. Cells were incubated for 48 hours, followed by addition of 3 uL of CellTiter-Glo (Promega). After a 15min incubation at room temperature, samples were analyzed for luminescence intensity using a ViewLux High-throughput CCD imager equipped with clear filters.", "values": [{"smiles": "Oc1c(Br)cc(Br)c2cccnc12", "Potency": "3.35 µM (active)"}, {"smiles": "S=c1[nH]c2ccccc2s1", "Potency": "19.3 µM (active)"}, {"smiles": "N=C(N)N", "activity change, negative = cytotoxic": "-6.62% (inactive)"}, {"smiles": "CC(C(=O)O)c1ccc(C(=O)c2ccccc2)s1", "note": "(stereo not given)", "activity change, negative = cytotoxic": "-15.6% (inactive)"}, {"smiles": "COc1cc2c3cc1Oc1cc(ccc1O)C[C@@H]1c4c(cc(OC)c(O)c4Oc4ccc(cc4)C[C@@H]3N(C)CC2)CC[N+]1(C)C", "activity change, negative = cytotoxic": "-9.63% (inactive)"}, {"smiles": "Nc1ccc([N+](=O)[O-])cc1O", "Potency": "0.001 µM (active)"}, {"smiles": "CN1CC(=O)N/C1=N/C(=O)Nc1cccc(Cl)c1", "activity change, negative = cytotoxic": "11.3% (inactive)"}, {"smiles": "Cc1ccc(O)c(-n2nc3ccccc3n2)c1", "activity change, negative = cytotoxic": "-11.7% (inactive)"}, {"smiles": "CN(C)[C@@H]1C(=O)C(C(=O)NCN2CCCC2)=C(O)[C@@]2(O)C(=O)C3=C(O)c4c(O)cccc4[C@@](C)(O)C3C[C@@H]12", "note": "(stereo not given in full)", "activity change, negative = cytotoxic": "2.91% (inactive)"}, {"smiles": "CC(=O)SCC(CC(=O)c1ccc(C)cc1)C(=O)O", "note": "(stereo not given)", "activity change, negative = cytotoxic": "8.33% (inactive)"}, {"smiles": "COC(=O)Nc1nc2ccc(C(=O)C3CC3)cc2[nH]1", "Potency": "1.06 µM (active)"}, {"smiles": "O=C(CCN1CCN(CCO)CC1)N1c2ccccc2Sc2ccc(C(F)(F)F)cc21", "activity change, negative = cytotoxic": "2.49% (inactive)"}, {"smiles": "C=CCCCCCCCCC(=O)O", "activity change, negative = cytotoxic": "-8.51% (inactive)"}, {"smiles": "CN(C)CCn1nnnc1SCC1=C(C(=O)O)N2C(=O)[C@@H](NC(=O)Cc3csc(N)n3)[C@H]2SC1", "activity change, negative = cytotoxic": "5.1% (inactive)"}, {"smiles": "CCCCCCCCCCCCCCCC(=O)OC(C)C", "activity change, negative = cytotoxic": "7.45% (inactive)"}, {"smiles": "O=C(Nc1ccc(C(=O)O)c(O)c1)c1ccccc1", "activity change, negative = cytotoxic": "6.81% (inactive)"}, {"smiles": "CCCCCCCCCCCCCCCCCC(=O)O", "activity change, negative = cytotoxic": "-17.2% (inactive)"}, {"smiles": "CCCSc1ccc2nc(NC(=O)OC)[nH]c2c1", "Potency": "0.841 µM (active)"}, {"smiles": "CCC1C(=O)OCC1Cc1cncn1C", "note": "(stereo not given)", "activity change, negative = cytotoxic": "-7.03% (inactive)"}, {"smiles": "[O-][n+]1ccccc1SSc1cccc[n+]1[O-]", "Potency": "0.0731 µM (active)"}, {"smiles": "C#C[C@]1(O)CC[C@H]2[C@@H]3CCc4cc(O)ccc4[C@H]3CC[C@@]21C", "Potency": "26.6 µM (active)"}, {"smiles": "CCCCCCCCCCCCOCCO", "activity change, negative = cytotoxic": "8.22% (inactive)"}, {"smiles": "CC(C)OC(=O)c1cc(C(=O)OC(C)C)cc([N+](=O)[O-])c1", "activity change, negative = cytotoxic": "-7.29% [at 92.7 µM] (inactive)"}, {"smiles": "N=C1N=C(N)c2cc3ccccc3cc21", "Potency": "19.3 µM (active)"}, {"smiles": "CC(N)C(=O)OC(C)(C)Cc1ccc(Cl)cc1", "note": "(stereo not given)", "activity change, negative = cytotoxic": "-10.4% (inactive)"}, {"smiles": "Nc1nc2ccc([N+](=O)[O-])cc2s1", "activity change, negative = cytotoxic": "-39.1% [at 92.7 µM] (inactive)"}, {"smiles": "CC(=O)c1ccc(OCC(=O)N2CCCCC2)cc1", "activity change, negative = cytotoxic": "3.85% (inactive)"}, {"smiles": "O=C(O)c1ccccc1Nc1cccc(C(F)(F)F)c1", "activity change, negative = cytotoxic": "-8.67% (inactive)"}, {"smiles": "CO[C@@]1(NC(=O)Cc2cccs2)C(=O)N2C(C(=O)O)=C(COC(N)=O)CS[C@@H]21", "activity change, negative = cytotoxic": "12.8% (inactive)"}, {"smiles": "Clc1ccccc1-c1nc(-c2ccncc2)no1", "activity change, negative = cytotoxic": "-9.28% (inactive)"}, {"smiles": "Cc1c(N)c(=O)n(-c2ccccc2)n1C", "activity change, negative = cytotoxic": "-17.7% (inactive)"}, {"smiles": "COc1ccnc2c1CCCCC2S(=O)c1nc2ccccc2[nH]1", "note": "(stereo not given)", "activity change, negative = cytotoxic": "8.73% (inactive)"}, {"smiles": "CN1CCN(c2cc3c(nn2)Oc2ccccc2N3C)CC1", "activity change, negative = cytotoxic": "-3.49% [at 16.1 µM] (inactive)"}, {"smiles": "Nc1ccc(O)c([N+](=O)[O-])c1", "activity change, negative = cytotoxic": "-22.3% [at 92.7 µM] (inactive)"}, {"smiles": "CC(C)(C)c1nnc(NS(=O)(=O)c2ccc(N)cc2)s1", "activity change, negative = cytotoxic": "2.27% (inactive)"}, {"smiles": "Cc1c(C(=O)O)c(O)cc2c1C(=O)c1c(O)c([C@@H]3O[C@H](CO)[C@@H](O)[C@H](O)[C@H]3O)c(O)c(O)c1C2=O", "activity change, negative = cytotoxic": "-14.4% (inactive)"}, {"smiles": "CN(C)c1ccc(C(=C2C=CC(=[N+](C)C)C=C2)c2ccccc2)cc1", "Potency": "0.0422 µM (active)"}, {"smiles": "C/C(=N\\O)c1ccc(OCC(=O)N2CCCCC2)cc1", "activity change, negative = cytotoxic": "-7.35% (inactive)"}, {"smiles": "CCCCCCOc1ccccc1C(N)=O", "activity change, negative = cytotoxic": "-29.5% (inactive)"}, {"smiles": "C[N+]1(C)[C@@H]2CC(OC(=O)[C@H](CO)c3ccccc3)C[C@H]1[C@@H]1O[C@@H]12", "note": "(stereo not given in full)", "activity change, negative = cytotoxic": "8.99% (inactive)"}]}]}
